According to PubChem BioAssay AID1159580 (chemical genetic matrix, 2015):
“And” between values parts separate entries of the source, which are not always exact repeats. Equal entries are not always repeated. About 2,000 (36%) of roughly 5,500 compounds were called active. Roughly 18% stayed inconclusive and do not appear here. Cut-off read from the data, not from the text of the source: active = normalized growth mostly below about 0.91 (no sharp cut-off); inconclusive = no clear call, values can overlap the other calls; inactive = mostly above about 0.92. The list shows a part of the results.

Assay: chemical genetic growth profiling, strain panel (AID 1159580);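 note: tested at 20 µM; growth read once vehicle control cultures reached saturation at 30 °C; 1 = growth at the plate median or of vehicle wells; lower values mean less growth of the strain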
Conditions: growth OD

Measured: normalized growth

O=C1CCCN1CC#CCN1CCCC1
inactive: S. cerevisiae deletion strains, locus YJR075W, strain HOC1, stronger effect = lower value 0.988 and 1 | S. cerevisiae deletion strains, locus YKL009W, strain mrt4, stronger effect = lower value 1.02 and 1.05 | S. cerevisiae deletion strains, locus YKL068W, stronger effect = lower value 1 | S. cerevisiae deletion strains, locus YKL085W, strain MDH1 (second series), stronger effect = lower value 1.02 | S. cerevisiae deletion strains, locus YKL085W, strain MDH1, stronger effect = lower value 1.02 | S. cerevisiae deletion strains, locus YKL160W, strain elf1, stronger effect = lower value 1.02 | S. cerevisiae deletion strains, locus YKL190W, strain CNB1, stronger effect = lower value 0.989 and 1.02 | S. cerevisiae deletion strains, locus YKR001C, strain vps1, stronger effect = lower value 1.01 and 1.02 | S. cerevisiae deletion strains, locus YKR026C, strain gcn3, stronger effect = lower value 1.02 | S. cerevisiae deletion strains, locus YKR091W, strain srl3, stronger effect = lower value 1.02 | S. cerevisiae deletion strains, locus YLL001W, strain dnm1, stronger effect = lower value 1.02 | S. cerevisiae deletion strains, locus YLL026W, stronger effect = lower value 1.01 | S. cerevisiae deletion strains, locus YLL041C, strain sdh2, stronger effect = lower value 1.02 | S. cerevisiae deletion strains, locus YLR027C, strain aat2, stronger effect = lower value 1.02 | S. cerevisiae deletion strains, locus YLR039C, strain RIC1, stronger effect = lower value 1.03 and 1.01 | S. cerevisiae deletion strains, locus YLR058C, strain SHM2, stronger effect = lower value 1.01 | S. cerevisiae deletion strains, locus YLR102C, strain apc9, stronger effect = lower value 1.01 and 1.02 | S. cerevisiae deletion strains, locus YLR113W, strain HOG1, stronger effect = lower value 1.04 | S. cerevisiae deletion strains, locus YLR221C, strain rsa3, stronger effect = lower value 1 | S. cerevisiae deletion strains, locus YLR258W, strain gsy2, stronger effect = lower value 1.02 | S. cerevisiae deletion strains, locus YLR262C, strain YPT6 (second series), stronger effect = lower value 1.03 | S. cerevisiae deletion strains, locus YLR262C, strain YPT6, stronger effect = lower value 1.05 and 1.02 | S. cerevisiae deletion strains, locus YLR268W, strain sec22, stronger effect = lower value 1.02 and 0.991 | S. cerevisiae deletion strains, locus YLR320W, strain mms22, stronger effect = lower value 1.02 | S. cerevisiae deletion strains, locus YLR330W, strain CHS5, stronger effect = lower value 1 and 1.01 | S. cerevisiae deletion strains, locus YLR342W, strain FKS1 (second series), stronger effect = lower value 1.02 and 1.06 | S. cerevisiae deletion strains, locus YLR342W, strain FKS1, stronger effect = lower value 1.02 | S. cerevisiae deletion strains, locus YLR357W, strain rsc2, stronger effect = lower value 1.05 | S. cerevisiae deletion strains, locus YLR370C, strain arc18, stronger effect = lower value 1.02 | S. cerevisiae deletion strains, locus YLR371W, strain rom2, stronger effect = lower value 0.994 and 1.03 | S. cerevisiae deletion strains, locus YLR384C, strain iki3, stronger effect = lower value 1.03 | S. cerevisiae deletion strains, locus YLR418C, strain cdc73, stronger effect = lower value 1.05 and 0.979 | S. cerevisiae deletion strains, locus YML016C, strain PPZ1, stronger effect = lower value 1.01 | S. cerevisiae deletion strains, locus YML032C, strain rad52, stronger effect = lower value 1.01 and 1.04 | S. cerevisiae deletion strains, locus YML120C, strain ndi1, stronger effect = lower value 1.03 | S. cerevisiae deletion strains, locus YML124C, strain tub3, stronger effect = lower value 1 | S. cerevisiae deletion strains, locus YMR058W, strain fet3, stronger effect = lower value 1.03 | S. cerevisiae deletion strains, locus YMR078C, strain ctf18, stronger effect = lower value 1.03 and 1.02 | S. cerevisiae deletion strains, locus YMR125W, strain sto1, stronger effect = lower value 1.04 | S. cerevisiae deletion strains, locus YMR129W, stronger effect = lower value 1.03 | S. cerevisiae deletion strains, locus YMR205C, strain PFK2, stronger effect = lower value 1.02 | S. cerevisiae deletion strains, locus YMR223W, strain ubp8, stronger effect = lower value 1.02 and 1.03 | S. cerevisiae deletion strains, locus YMR231W, strain pep5, stronger effect = lower value 1.03 | S. cerevisiae deletion strains, locus YMR263W, strain SAP30, stronger effect = lower value 1.01 | S. cerevisiae deletion strains, locus YMR307W, strain GAS1, stronger effect = lower value 1 and 0.983 | S. cerevisiae deletion strains, locus YNL067W, strain RPL9B, stronger effect = lower value 0.998 and 1.01 | S. cerevisiae deletion strains, locus YNL071W, strain lat1, stronger effect = lower value 1.02 | S. cerevisiae deletion strains, locus YNL128W, strain TEP1, stronger effect = lower value 1.01 | S. cerevisiae deletion strains, locus YNL153C, strain GIM3, stronger effect = lower value 1.03 and 0.992 | S. cerevisiae deletion strains, locus YNL175C, strain NOP13, stronger effect = lower value 0.992 | S. cerevisiae deletion strains, locus YNL183C, strain NPR1, stronger effect = lower value 0.999 | S. cerevisiae deletion strains, locus YNL197C, strain WHI3, stronger effect = lower value 0.986 | S. cerevisiae deletion strains, locus YNL209W, strain ssb2, stronger effect = lower value 1.02 | S. cerevisiae deletion strains, locus YNL224C, strain SQS1, stronger effect = lower value 1.01 | S. cerevisiae deletion strains, locus YNL233W, strain BNI4, stronger effect = lower value 0.993 and 0.996 | S. cerevisiae deletion strains, locus YNL248C, strain rpa49, stronger effect = lower value 1.03 | S. cerevisiae deletion strains, locus YNL250W, strain rad50, stronger effect = lower value 1.02 and 1.01 | S. cerevisiae deletion strains, locus YNL271C, strain bni1, stronger effect = lower value 1.01 and 1.03 | S. cerevisiae deletion strains, locus YNL298W, strain CLA4, stronger effect = lower value 1.03 | S. cerevisiae deletion strains, locus YNL307C, strain MCK1, stronger effect = lower value 1.02 and 1.03 | S. cerevisiae deletion strains, locus YNL322C, strain KRE1 (second series), stronger effect = lower value 1.02 | S. cerevisiae deletion strains, locus YNL322C, strain KRE1, stronger effect = lower value 1 and 1.01 | S. cerevisiae deletion strains, locus YNR049C, strain mso1, stronger effect = lower value 1.02 | S. cerevisiae deletion strains, locus YNR052C, strain pop2, stronger effect = lower value 1.01 and 1.04 | S. cerevisiae deletion strains, locus YOL006C, strain TOP1, stronger effect = lower value 1.03 and 1.04 | S. cerevisiae deletion strains, locus YOL012C, strain htz1 0.71 and 1.25 | S. cerevisiae deletion strains, locus YOL147C, strain pex11, stronger effect = lower value 1.01 | S. cerevisiae deletion strains, locus YOR001W, strain rrp6, stronger effect = lower value 1.04 | S. cerevisiae deletion strains, locus YOR061W, strain CKA2, stronger effect = lower value 1.01 | S. cerevisiae deletion strains, locus YOR069W, strain VPS5, stronger effect = lower value 1 and 1.01 | S. cerevisiae deletion strains, locus YOR070C, strain gyp1, stronger effect = lower value 1.02 | S. cerevisiae deletion strains, locus YOR080W, strain dia2, stronger effect = lower value 1.03 | S. cerevisiae deletion strains, locus YOR083W, strain WHI5 (second series), stronger effect = lower value 1.02 | S. cerevisiae deletion strains, locus YOR083W, strain WHI5, stronger effect = lower value 1.02 | S. cerevisiae deletion strains, locus YOR106W, strain vam3, stronger effect = lower value 1.05 | S. cerevisiae deletion strains, locus YOR136W, strain idh2, stronger effect = lower value 1.01 and 1.02 | S. cerevisiae deletion strains, locus YOR144C, strain elg1, stronger effect = lower value 1 and 1.01 | S. cerevisiae deletion strains, locus YOR184W, strain ser1, stronger effect = lower value 1.04 and 1.05 | S. cerevisiae deletion strains, locus YOR231W, strain MKK1, stronger effect = lower value 1.06 | S. cerevisiae deletion strains, locus YOR265W, strain rbl2, stronger effect = lower value 1.02 | S. cerevisiae deletion strains, locus YOR270C, strain vph1, stronger effect = lower value 1.08 | S. cerevisiae deletion strains, locus YOR290C, strain snf2, stronger effect = lower value 1.02 | S. cerevisiae deletion strains, locus YOR316C, strain cot1, stronger effect = lower value 1.01 | S. cerevisiae deletion strains, locus YPL051W, strain arl3, stronger effect = lower value 1.02 | S. cerevisiae deletion strains, locus YPL055C, strain LGE1, stronger effect = lower value 0.986 and 1.01 | S. cerevisiae deletion strains, locus YPL078C, strain atp4, stronger effect = lower value 1.04 | S. cerevisiae deletion strains, locus YPL106C, strain sse1, stronger effect = lower value 1.02 | S. cerevisiae deletion strains, locus YPL240C, strain hsp82, stronger effect = lower value 1.03 | S. cerevisiae deletion strains, locus YPL241C, strain CIN2, stronger effect = lower value 1 and 1.01 | S. cerevisiae deletion strains, locus YPL256C, strain CLN2, stronger effect = lower value 1.02 | S. cerevisiae deletion strains, locus YPR119W, strain clb2, stronger effect = lower value 1.01 | S. cerevisiae deletion strains, locus YPR141C, strain kar3, stronger effect = lower value 1.01 | S. cerevisiae deletion strains, locus YPR163C, strain tif3, stronger effect = lower value 1.02 and 1 | S. cerevisiae deletion strains, locus YPR167C, strain met16, stronger effect = lower value 1.02 and 1.03 | S. cerevisiae deletion strains, strain wtn01, stronger effect = lower value 1.03 and 1.02 | S. cerevisiae strains, strain wild type, stronger effect = lower value 1 and 1.01
